# Test results from the supplement of paper PMC8728848.
# Only a selection was taken, and the strongest signals are over-represented in it overall.
# B1: Eap (Staphylococcus aureus), A0A7L5PYT7 (protein)
# chain: MKFKSLITTTLALGVLASTGANFNNNEAAAAAKPLDKSSSSLHHGYSKVHVPYAITVNGTSQNILSSLTFNKNQNISYKDLEDRVKSVLKSDRGISDIDLRLSKQAKYTVYFKNGTKKVIDLKAGIYTADLINTSEIKAININVDTKKQVEDKKKDKANYQVPYTITVNGTSQNILSNLTFNKNQNISYKDLEDKVKSVLESNRGITDVDLRLSKQAKYTVNFKNGTKKVIDLKSGIYTANLINSSDIKSININVDTKKHIENKAKRNYQVPYSINLNGTSTNILSNLSFSNKPWTNYKNLTSQIKSVLKHDRGISEQDLKYAKKAYYTVYFKNGGKRILQLNSKNYTANLVHAKDVKRIEITVKTGTKAKADRYVPYTIAVNGTSTPILSDLKFTGDPRVGYKDISKKVKSVLKHDRGIGERELKYAKKATYTVHFKNGTKKVININSNISQLNLLYVQDIKKIDIDVKTGTKAKADSYVPYTIAVNGTSTPILSKLKISNKQLISYKYLNDKVKSVLKSERGISDLDLKFAKQAKYTVYFKNGKKQVVNLKSDIFTPNLFSAKDIKKIDIDVKQYTKSKKNK
# How the values were obtained:
# Test in all cases: glycan array binding signal (z-score within array); higher = stronger binding
# Conditions in all cases: glycan notation: IUPAC condensed, linker removed
# [1] = target: Fuc(a1-2)Gal(b1-3)GalNAc(b1-3)Gal(a1-4)Gal(b1-4)Glc
# Procedure, shortened: (§1)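 The binding signal is a Z-score computed within each array. Data were drawn from 3228 arrays in the Consortium for Functional Glycomics database, restricted to those with a known protein sequence. Scores were averaged over arrays of the same protein sequence at different concentrations or buffers, and over linkers, and negative values can be taken as non-binding.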
# [2] = target: Fuc(a1-2)Gal(b1-3)[Fuc(a1-4)]GlcNAc
# Procedure, shortened: as §1
# [3] = target: Fuc(a1-2)[Gal(a1-3)]Gal(b1-3)GlcNAc(b1-2)Man(a1-3)[Fuc(a1-2)[Gal(a1-3)]Gal(b1-3)GlcNAc(b1-2)Man(a1-6)]Man(b1-4)GlcNAc(b1-4)GlcNAc
# Procedure, shortened: as §1
# [4] = target: Fuc(a1-2)[GalNAc(a1-3)]Gal
# Procedure, shortened: as §1
# [5] = target: Fuc(a1-2)[GalNAc(a1-3)]Gal(b1-4)GlcNAc(b1-3)Gal(b1-4)GlcNAc(b1-3)Gal(b1-4)GlcNAc
# Procedure, shortened: as §1
# [6] = target: Fuc(a1-3)[Gal(b1-4)]GlcNAc(b1-4)Gal(b1-4)[Fuc(a1-3)]GlcNAc(b1-4)Gal(b1-4)[Fuc(a1-3)]GlcNAc
# Procedure, shortened: as §1
# [7] = target: Fuc(a1-3)[Gal(b1-4)]GlcNAc6S
# Procedure, shortened: as §1
# [8] = target: Fuc(a1-3)[Gal3S(b1-4)]GlcNAc6S
# Procedure, shortened: as §1
# [9] = target: Fuc(a1-3)[Neu5Ac(a2-3)]Gal(b1-4)GlcNAc(b1-3)GalNAc
# Procedure, shortened: as §1
# [10] = target: Gal(a1-3)Gal(b1-4)[Fuc(a1-3)]GlcNAc
# Procedure, shortened: as §1
# [11] = target: Gal(a1-3)Gal(b1-4)[Fuc(a1-3)]GlcNAc(b1-2)Man(a1-3)[Gal(a1-3)Gal(b1-4)[Fuc(a1-3)]GlcNAc(b1-2)Man(a1-6)]Man(b1-4)GlcNAc(b1-4)GlcNAc
# Procedure, shortened: as §1
# [12] = target: Gal(a1-4)Gal(b1-4)GlcNAc(b1-3)Gal(b1-4)Glc
# Procedure, shortened: as §1
# Gal(b1-3)GalNAc = target: Gal(b1-3)GalNAc
# Procedure, shortened: as §1
# [13] = target: Gal(b1-3)GalNAc(b1-4)Gal(b1-4)Glc
# Procedure, shortened: as §1
# [14] = target: Gal(b1-4)GlcNAc(b1-2)Man(a1-6)Man(b1-4)GlcNAc(b1-4)GlcNAc
# Procedure, shortened: as §1
# [15] = target: Gal(b1-4)GlcNAc(b1-3)Gal(b1-4)GlcNAc(b1-3)Gal(b1-4)GlcNAc
# Procedure, shortened: as §1
# Gal3S(b1-4)GlcNAc = target: Gal3S(b1-4)GlcNAc
# Procedure, shortened: as §1
# Gal3S4S(b1-4)GlcNAc = target: Gal3S4S(b1-4)GlcNAc
# Procedure, shortened: as §1
# GlcA(b1-6)Gal = target: GlcA(b1-6)Gal
# Procedure, shortened: as §1
# [16] = target: GlcNAc(a1-4)Gal(b1-4)GlcNAc(b1-3)Gal(b1-4)Glc
# Procedure, shortened: as §1
# [17] = target: GlcNAc(a1-4)Gal(b1-4)GlcNAc(b1-3)Gal(b1-4)GlcNAc
# Procedure, shortened: as §1
# [18] = target: GlcNAc(a1-4)Gal(b1-4)GlcNAc(b1-3)Gal(b1-4)[Fuc(a1-3)]GlcNAc(b1-3)Gal(b1-4)[Fuc(a1-3)]GlcNAc
# Procedure, shortened: as §1
# [19] = target: GlcNAc(b1-4)GlcNAc(b1-4)GlcNAc(b1-4)GlcNAc(b1-4)GlcNAc(b1-4)GlcNAc
# Procedure, shortened: as §1
# [20] = target: Man(a1-2)Man(a1-3)[Man(a1-6)]Man(a1-6)[Man(a1-2)Man(a1-3)]Man(b1-4)GlcNAc(b1-4)GlcNAc
# Procedure, shortened: as §1
# [21] = target: Neu5Ac(a2-3)Gal(b1-4)[Fuc(a1-3)]GlcNAc
# Procedure, shortened: as §1
# [22] = target: Neu5Ac(a2-3)Gal(b1-4)[Fuc(a1-3)]GlcNAc(b1-6)[Gal(b1-3)]GalNAc
# Procedure, shortened: as §1
# [23] = target: Neu5Ac(a2-3)Gal(b1-4)[Fuc(a1-3)]GlcNAc(b1-6)[Neu5Ac(a2-3)Gal(b1-3)]GalNAc
# Procedure, shortened: as §1
# Neu5Ac(a2-3)GalNAc = target: Neu5Ac(a2-3)GalNAc
# Procedure, shortened: as §1
# [24] = target: Neu5Ac(a2-6)Gal(b1-4)GlcNAc6S
# Procedure, shortened: as §1
# [25] = target: Neu5Ac(b2-6)Gal(b1-4)GlcNAc
# Procedure, shortened: as §1
binder,measurement,setting,value
B1,glycan array binding signal (z-score),[1],0.012
same,glycan array binding signal (z-score),[2],-0.514
same,glycan array binding signal (z-score),[3],-0.498
same,glycan array binding signal (z-score),[4],-0.319
same,glycan array binding signal (z-score),[5],3.63
same,glycan array binding signal (z-score),[6],-0.587
same,glycan array binding signal (z-score),[7],1.35
same,glycan array binding signal (z-score),[8],4.89
same,glycan array binding signal (z-score),[9],3.33
same,glycan array binding signal (z-score),[10],-0.392
same,glycan array binding signal (z-score),[11],-0.414
same,glycan array binding signal (z-score),[12],-0.4
same,glycan array binding signal (z-score),Gal(b1-3)GalNAc,-0.063
same,glycan array binding signal (z-score),[13],-0.183
same,glycan array binding signal (z-score),[14],-0.437
same,glycan array binding signal (z-score),[15],-0.513
same,glycan array binding signal (z-score),Gal3S(b1-4)GlcNAc,-0.007
same,glycan array binding signal (z-score),Gal3S4S(b1-4)GlcNAc,1.97
same,glycan array binding signal (z-score),GlcA(b1-6)Gal,-0.24
same,glycan array binding signal (z-score),[16],4.14
same,glycan array binding signal (z-score),[17],4.58
same,glycan array binding signal (z-score),[18],8.99
same,glycan array binding signal (z-score),[19],-0.455
same,glycan array binding signal (z-score),[20],-0.331
same,glycan array binding signal (z-score),[21],-0.563
same,glycan array binding signal (z-score),[22],-0.08
same,glycan array binding signal (z-score),[23],-0.297
same,glycan array binding signal (z-score),Neu5Ac(a2-3)GalNAc,-0.425
same,glycan array binding signal (z-score),[24],-0.392
same,glycan array binding signal (z-score),[25],-0.365
